The full list was thinned out, with hits kept by preference.
KDM5B inhibitor: inhibitors of human KDM5B histone demethylase; KDM5B demethylase, FDH-coupled NADH fluorescence (FDH is formaldehyde dehydrogenase); Potency, µM (highest dose often 57.7 µM), actives largely listed as inhibitors; 2.6% of 220,000 active; AID 1347165; active means well fitted inhibition curve with a large enough effect; further: 0% is about no effect; nearly all actives have a fitted effect of over 70% in size
Target sequence (Q9UGL1 whole entry, looked up): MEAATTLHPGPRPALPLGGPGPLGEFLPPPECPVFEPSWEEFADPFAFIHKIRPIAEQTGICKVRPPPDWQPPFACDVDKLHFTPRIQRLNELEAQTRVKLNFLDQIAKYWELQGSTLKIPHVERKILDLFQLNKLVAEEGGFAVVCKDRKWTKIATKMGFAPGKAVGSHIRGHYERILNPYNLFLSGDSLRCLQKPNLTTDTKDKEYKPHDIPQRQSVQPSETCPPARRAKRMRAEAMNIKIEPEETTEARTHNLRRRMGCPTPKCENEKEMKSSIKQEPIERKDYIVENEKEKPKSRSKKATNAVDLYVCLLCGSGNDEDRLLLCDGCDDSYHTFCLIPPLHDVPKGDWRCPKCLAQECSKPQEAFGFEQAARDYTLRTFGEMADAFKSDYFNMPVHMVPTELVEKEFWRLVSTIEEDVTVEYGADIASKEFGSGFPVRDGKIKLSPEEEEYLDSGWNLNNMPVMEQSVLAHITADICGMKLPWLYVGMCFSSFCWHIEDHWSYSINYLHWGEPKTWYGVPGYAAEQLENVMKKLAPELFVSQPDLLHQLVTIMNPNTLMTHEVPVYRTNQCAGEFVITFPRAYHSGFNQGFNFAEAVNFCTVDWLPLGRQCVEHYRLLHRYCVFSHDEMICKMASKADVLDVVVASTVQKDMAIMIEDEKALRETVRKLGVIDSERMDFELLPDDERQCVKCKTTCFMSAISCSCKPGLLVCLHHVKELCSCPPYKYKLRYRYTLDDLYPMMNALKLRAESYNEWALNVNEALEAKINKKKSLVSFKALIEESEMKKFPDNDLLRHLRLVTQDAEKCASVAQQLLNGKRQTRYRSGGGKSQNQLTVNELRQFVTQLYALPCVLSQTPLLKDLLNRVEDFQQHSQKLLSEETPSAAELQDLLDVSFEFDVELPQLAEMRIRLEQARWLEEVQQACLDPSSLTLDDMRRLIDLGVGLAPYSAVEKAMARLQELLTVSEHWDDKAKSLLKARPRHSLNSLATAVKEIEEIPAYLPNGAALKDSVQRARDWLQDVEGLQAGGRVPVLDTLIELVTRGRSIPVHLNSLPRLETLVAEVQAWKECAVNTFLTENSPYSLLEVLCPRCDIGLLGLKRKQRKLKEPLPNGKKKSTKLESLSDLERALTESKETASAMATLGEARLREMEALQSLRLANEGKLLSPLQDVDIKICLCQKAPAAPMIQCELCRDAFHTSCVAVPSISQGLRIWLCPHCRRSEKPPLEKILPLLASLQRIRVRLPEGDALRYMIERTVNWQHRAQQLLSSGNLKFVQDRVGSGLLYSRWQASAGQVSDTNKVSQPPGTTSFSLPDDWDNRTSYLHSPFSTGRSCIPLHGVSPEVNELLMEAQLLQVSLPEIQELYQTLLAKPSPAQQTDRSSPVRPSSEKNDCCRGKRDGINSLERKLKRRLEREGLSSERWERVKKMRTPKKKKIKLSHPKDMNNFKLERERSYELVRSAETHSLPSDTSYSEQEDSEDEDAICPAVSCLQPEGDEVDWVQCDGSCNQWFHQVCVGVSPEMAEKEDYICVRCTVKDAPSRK
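Coupled FDH/NAD⁺ fluorescence readout. KDM5BΔAP 200 nM final; compound titration, 10 min RT preincubation; substrate mix 12.5 µM H3K4me3, 25 µM 2-OG, 50 µM Fe(II), 100 µM ascorbate, 0.25 mM NAD⁺, 0.25 U/mL FDH; ΔRFU over 30 min.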
Numbers without * were called inactive. Potency means the concentration at half of the fitted maximal effect.

`O=C(Cc1c(F)cccc1Cl)N1C[C@@H](CO)[C@H](c2ccccn2)C1` gave KDM5B inhibitor inactive.
Screening Cc1ccc(S(=O)(=O)N2CCC(C(=O)N3CCC(CCc4ccccc4)CC3)CC2)c(C)c1 returned KDM5B inhibitor inactive.
For CN1C(=O)c2ccc(NC(=O)C[C@H]3NC(=O)c4ccccc4NC3=O)cc2C1=O the results were KDM5B inhibitor 25µM*.
`O=C(CCc1cccnc1)N1CC(COc2ccccc2)C2(C1)CN(c1ccccc1)C2` (configuration not stated) gave KDM5B inhibitor inactive.
Cn1cnc2cc(-c3ccc(F)cc3)cc(C(=O)NCCCn3ccnc3)c21 was read as KDM5B inhibitor 40µM*.
C/C(=N\NC(=O)c1ccc(C(C)(C)C)cc1)c1ccc2ccccc2c1 was read as KDM5B inhibitor inactive.
Cn1cc(-c2ccccc2F)c2nc(COc3ccccc3)cn2c1=O was read as KDM5B inhibitor inactive.
Screening O=C1COc2ccc(-c3ccccc3)nc2CN1CCOc1ccccc1 returned KDM5B inhibitor inactive.
O=C(NC1CCCC1)c1ccc(CSc2nc3ccncc3n2Cc2ccc(F)cc2)cc1 was read as KDM5B inhibitor inactive.
Cc1noc2nc(-c3ccccc3F)cc(C(=O)NCc3ccc(N4CCOCC4)nc3)c12 was read as KDM5B inhibitor inactive.
CCn1cc(C(=O)N[C@@H]2COCC[C@@H]2OCC2CC2)c(=O)c2ccc(C)nc21 was read as KDM5B inhibitor inactive.
CC(C)c1noc(C2CCCN2C(=O)c2cc(-c3cccs3)n(C)n2)n1 (configuration not stated) was read as KDM5B inhibitor inactive.
Screening O=C(OCCOc1ccccc1Cl)c1cc(=O)c2ccccc2o1 returned KDM5B inhibitor inactive.
For Cc1cn2nc(C(=O)NCc3ccc(F)cc3)cc2c(N(C)Cc2ccccc2)n1 the results were KDM5B inhibitor 25µM*.
For O=C1NCCCCCCN(Cc2ccncc2)[C@@H]2CN(S(=O)(=O)Cc3ccccc3)CC[C@H]12 the results were KDM5B inhibitor inactive.
Screening CCc1ccccc1NC(=O)C(CC)CC returned KDM5B inhibitor inactive.
Cc1cccc(Cn2c(-c3ccc(Cl)cc3)nc(C)c(CCO)c2=O)c1 was read as KDM5B inhibitor inactive.
For COc1ccc(CCNC(=O)c2c(C)noc2-c2ccccc2OC)cc1OC the results were KDM5B inhibitor inactive.
For COc1ccc(C(=O)N[C@H]2C[C@H]3C(=O)Nc4ccc(-c5ccsc5)cc4C(=O)N3C2)cc1 the results were KDM5B inhibitor inactive.
For Fc1ccc(CN2CCOC[C@H]2c2ncc(-c3ccc(Cl)s3)[nH]2)cc1 the results were KDM5B inhibitor inactive.
For CCc1c(/C(=N/O)c2ccc(C)cc2)oc2ccc3c(C)cc(=O)oc3c12 the results were KDM5B inhibitor inactive.
For CCSC1=N/C(=C\c2cc(C(C)(C)C)c(O)c(C(C)(C)C)c2)C(=O)S1 the results were KDM5B inhibitor inactive.
`Cc1noc(-c2cccc(F)c2)c1C(=O)NCCCCc1ccccc1` gave KDM5B inhibitor inactive.
For COc1cccc(C(=O)N2CCCC(Cc3nc(C4CCOCC4)no3)C2)c1 (configuration not stated) the results were KDM5B inhibitor inactive.
`CN1C(=O)c2cccn2CC1CNC(=O)CCc1ccccc1` (configuration not stated) gave KDM5B inhibitor inactive.
Cc1cc(C2CCCN2S(=O)(=O)c2cc(C)c(C)cc2C)on1 (configuration not stated) was read as KDM5B inhibitor inactive.
For O=C(Nc1cccc(CN2CCOC2=O)c1)N1CCN(c2ccccc2)CC1 the results were KDM5B inhibitor inactive.
For CSCc1ccc(C(=O)N2CCN(C(c3ccc(F)cc3)c3ccc(F)cc3)CC2)o1 the results were KDM5B inhibitor inactive.
`COc1ccc2[nH]c3c(c2c1)CCN(C)C31CCN(C(=O)c2ccncc2)CC1` gave KDM5B inhibitor inactive.
`Fc1cccc(/C=N/Nc2cc(C(F)(F)F)ccc2Cl)c1` gave KDM5B inhibitor inactive.
`Cc1c(F)cccc1NC(=O)C1CN(S(=O)(=O)C2CC2)CC12CCCCC2` (configuration not stated) gave KDM5B inhibitor inactive.
COc1ccc(-c2nnsc2C(=O)NC2CCCC2)cc1 was read as KDM5B inhibitor inactive.
`COc1ccc(C(=O)N2CCCN(c3nnc4ccc(Cl)cn34)CC2)cn1` gave KDM5B inhibitor 22µM*.
Screening CCCCC1c2cc(c(O)cc2O)C(CCCC)c2cc(c(O)cc2O)C(CCCC)c2cc(c(O)cc2O)C(CCCC)c2cc1c(O)cc2O (configuration not stated) returned KDM5B inhibitor inactive.
Screening Cc1nc(-c2ccccn2)n[nH]1 returned KDM5B inhibitor inactive.
`Cc1ccc(C)c(NC(=O)N2CCN(c3nc(C)cc(N4CCOCC4)n3)CC2)c1` gave KDM5B inhibitor inactive.
Screening O=C(CCCc1nc2ccccc2o1)NCc1ccccc1F returned KDM5B inhibitor inactive.
CC(=O)N1CCC(N2CC[C@H](c3nc4ccccc4s3)C2)CC1 was read as KDM5B inhibitor 32µM*.
`Cc1ccc(C(=O)C(Sc2ncccn2)c2ccc(C)cc2)cc1` (configuration not stated) gave KDM5B inhibitor inactive.
`C(#CCN1CCN(C(c2ccccc2)c2ccccc2)CC1)COC(c1ccccc1)c1ccccc1` gave KDM5B inhibitor inactive.
For CCOC(=O)c1ccc(OCC(O)CNCCCn2nc(C)cc2C)cc1 (configuration not stated) the results were KDM5B inhibitor inactive.
Screening COCCNC(=O)C[C@@H]1C[C@@H](C(C)C)[C@H](CNC(=O)C2CC2)C=C1C returned KDM5B inhibitor 35µM*.
For Cc1sc(NC(=O)C2CC2)c(C#N)c1C the results were KDM5B inhibitor inactive.
`COc1ccc(CC(=O)N2CC[C@@H](CC(=O)O)[C@@H](CCN3CCC(n4c(=O)[nH]c5ccccc54)CC3)C2)cc1` gave KDM5B inhibitor inactive.
For COc1cc(F)ccc1-c1ccnc2ncnn12 the results were KDM5B inhibitor 25µM*.
CN(C)C[C@@H]1CN(c2ccncn2)C[C@H]1NC(=O)c1ccc(C#N)cc1 was read as KDM5B inhibitor inactive.
Screening O=C(O)CCCC(=O)N[C@H]1CO[C@H]2[C@@H]1OC[C@@H]2Nc1nccc(-c2ccc(-c3ccccc3)cc2)n1 returned KDM5B inhibitor 32µM*.
`COc1ccc2c(c1)cc(C(=O)Nc1cccc(C)c1C)n2C` gave KDM5B inhibitor inactive.
Screening COCCN(Cc1nccs1)Cc1cn[nH]c1-c1ccc(F)cc1 returned KDM5B inhibitor inactive.
For Cc1ccc(C(=O)N2CCN(C(=O)c3nnn4c3COC(c3ccc(F)cc3)C4)CC2)cc1C (configuration not stated) the results were KDM5B inhibitor inactive.

Source: PubChem (National Center for Advancing Translational Sciences (NCATS))
